In PubChem BioAssay (NCATS):
Records with an inconclusive call do not appear. The source made the active and inactive calls. The call rests on the fitted dose curve; in most records, active means well fitted inhibition curve with a large enough effect; inconclusive means small, poorly fitted or top-dose-only effect; inactive means flat fitted curve, though single readings scatter.

What follows are compounds tested on HaCat (assay: Cytotoxic Profiling of Annotated Libraries Using Quantitative High-Throughput Screening (AID 1296008; further: nearly all actives have a fitted effect of over 60% in size)). Details: Five cell lines viability, CellTiter-Glo ATP luminescence, 48-72 h; max response: hits give low values.
Summary of the method: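 Cytotoxicity was measured as CellTiter-Glo ATP luminescence, read after 10 min at room temperature. Compound treatment of the cells lasted 48 or 72 hr at 37 degrees Celsius in a qHTS format.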
On the % scale 0 is the no-effect control and ±100 the full control effect; potency means the concentration at half of the fitted maximal effect.

Structure (SMILES) | max response | outcome | Potency
CC(=O)O[C@H]1CC[C@H](C)[C@@]2(C)[C@H](OC(C)=O)c3c(C)coc3C(=O)[C@H]12 | 2.83% (inactive) |  | 
CC1(C)CCC2(C(=O)OC3OC(CO)C(O)C(O)C3O)CCC3(C)C(=CCC4C5(C)CCC(OC6OC(C(=O)O)C(OC7OC(CO)C(O)C(O)C7O)C(OC7OC(CO)C(O)C(O)C7O)C6O)C(C)(C)C5CCC43C)C2C1 (centres undefined) | 0.399% (inactive) |  | 
O=S(=O)(NC1CCC(c2cc(F)ccc2F)(S(=O)(=O)c2ccc(Cl)cc2)CC1)C(F)(F)F (centres undefined) | -23.1% (inactive) |  | 
CS(=O)(=O)N(CC(=O)NCC1CC1)c1cc(C(F)(F)F)ccc1Cl | -2.56% (inactive) |  | 
CC(=O)O[C@@H]1[C@H](O[C@@H]2O[C@@H](CO)[C@H](O)[C@H]2O)[C@@H](O[C@@H]2O[C@@H](C)[C@H](O[C@@H]3OC[C@@H](O)[C@H](O)[C@H]3O)[C@@H](O)[C@H]2O)[C@H](OC(=O)[C@]23CCC(C)(C)C[C@H]2C2=CCC4[C@@]5(C)CC[C@H](O[C@@H]6O[C@H](C(=O)O)[C@@H](O)[C@H](O)[C@H]6O[C@@H]6O[C@H](CO)[C@H](O)[C@H](O)[C@H]6O)[C@@](C)(C=O)C5CC[C@@]4(C)[C@]2(C)CC3)O[C@@H]1C (some centres undefined) |  | inactive | 
CC1(C)CCCC2(C)C(CO)C(CO)=CCC12 (centres undefined) | 0.151% (inactive) |  | 
C/C=C(/COC(=O)/C(C)=C/C)C(=O)OC(CC)c1ccc(OC)c(OC)c1 (centres undefined) | 3.4% (inactive) |  | 
CCCN1CCN(c2ccc(C(=O)NC3(C(=O)NCC#N)CCCCC3)cc2)CC1 | -5.96% (inactive) |  | 
C=C[C@H]1[C@H](O[C@@H]2O[C@H](CO)[C@@H](O)[C@H](O)[C@H]2O)OC=C(C(=O)OC)[C@H]1C[C@@H]1c2cc(O)c(O)cc2CCN1C(C)=O | 3.48% (inactive) |  | 
CC(C)C(N)C(=O)OCCOCn1cnc2c(=O)[nH]c(N)nc21 (centres undefined) | -13.5% (inactive) |  | 
C[C@@H]1O[C@@H](O[C@H]2[C@H](O)[C@@H](O[C@@H]3O[C@H](CO)[C@@H](O)[C@H](O[C@@H]4O[C@H](CO)[C@@H](O)[C@H](O)[C@H]4O)[C@H]3O)[C@H](O[C@H]3CC[C@@]4(C)C(=CC[C@@H]5C4CC[C@@]4(C)C5C[C@@H]5OC6(CC[C@@](C)(CO[C@@H]7O[C@H](CO)[C@@H](O)[C@H](O)[C@H]7O)O6)[C@@H](C)[C@@H]54)C3)O[C@@H]2CO)[C@H](O)[C@H](O)[C@H]1OC1OC(CO)C(O)C(O)C1O (some centres undefined) | -1.18% (inactive) |  | 
CC(C)CC1NC(=O)C(C)NC(=O)C(CC(C)C)OC(=O)CCCNC1=O (centres undefined) | -8.69% (inactive) |  | 
CC1OC(OC2CCC3(C)C(CCC4(C)C3CC=C3C5CC(C)(C)CCC5(C(=O)OC5OC(CO)C(O)C(O)C5O)CCC34C(=O)O)C2(C)C)C(O)C(O)C1O (centres undefined) | -11.4% (inactive) |  | 
COc1ccc(CNC(=O)c2cc(-c3cncc(C)c3)ncc2-c2nccs2)nc1OC | -36.2% (inactive) |  | 
Cc1cc(C(=O)Nc2cccc(C(=O)Nc3cccc(C(F)(F)F)c3)c2)on1 |  | inactive | 
COc1cc2c(cc1O)[C@H](c1ccc(O[C@@H]3O[C@H](CO)[C@@H](O)[C@H](O)[C@H]3O)c(OC)c1)[C@@H](CO)[C@](O)(CO)C2 | -2.06% (inactive) |  | 
CC(=O)OC1C(c2ccccc2)CCC(c2ccccc2)C1OC(C)=O (centres undefined) | 3.27% (inactive) |  | 
C=C1CC[C@@H]2[C@@](C)(CO[C@@H]3O[C@H](CO)C(O)[C@H](O)C3O)[C@H](O)CC[C@@]2(C)[C@@H]1CC/C(C)=C/CO (some centres undefined) | -3.82% (inactive) |  | 
CC(C)(C)NS(=O)(=O)c1cncc(-c2cc(F)c3nc(N)nn3c2)c1 | -25.2% (inactive) |  | 
CC(=O)O[C@@H]1c2c(C)coc2C(=O)[C@@]23O[C@@H]2CC[C@H](C)[C@@]13C | -14.6% (inactive) |  | 

Structure (SMILES) | max response | outcome | Potency
C/C=C/c1cc(OC)c2c(c1)[C@@H](C)[C@@H](c1ccc(O)c(OC)c1)O2 | -83.1% (inactive) |  | 
CCOc1cc(C(=O)N2CCC(N3CCN(C)CC3)CC2)ccc1Nc1ncc2c(n1)N(C1CCCC1)c1ccccc1C(=O)N2C | -1.5% (inactive) |  | 
O=C(Nc1ccc(S(=O)(=O)Nc2ccccc2Cl)c(Cl)c1)c1ccccn1 | -15.8% (inactive) |  | 
CC1=CCC2C(C)(C)CCC[C@]2(C)[C@@]12CC[C@](C)(CC(=O)O)O2 (some centres undefined) | -3.64% (inactive) |  | 
CC1CC[C@]2(C(=O)O)CC[C@]3(C(=O)O)C(=CCC4[C@@]5(C)CC[C@H](OC6OC(C)C(O)C(OC7OC(CO)C(O)C(O)C7O)C6O)C(C)(C)C5CC[C@]43C)C2C1C (some centres undefined) | -2.82% (inactive) |  | 
C/C1=C\CCC(C)CCO[C@@H]2O[C@H](CO[C@@H]3OC[C@H](O)[C@H](O)[C@H]3OC1=O)[C@@H](O)[C@H](O)[C@H]2O (some centres undefined) | -12.1% (inactive) |  | 
C[C@H]1CC(=O)Nc2cccc(-c3cnn(C(C)(C)C)c3)c2N1 | 4.21% (inactive) |  | 
Cc1cccc(Oc2cnc(=O)[nH]c2)c1 | -9.89% (inactive) |  | 
CC(=O)N[C@H]1[C@H](O[C@H]2CC[C@@]3(C)C(CC[C@]4(C)C3CC=C3[C@@H]5CC(C)(C)CC[C@]5(C(=O)OC5OCC(O)C(O)C5O)CC[C@]34C)C2(C)C)O[C@H](COC2OC(C)C(O)C(OC3OC(C)C(O)C(O)C3O)C2O)[C@@H](O)[C@@H]1O (some centres undefined) | 2.89% (inactive) |  | 
COc1ccc(-c2c(-c3cc(C(=O)O)ccn3)ncn2C)cc1 | -1.2% (inactive) |  | 
COc1cc2oc(-c3ccc(O)cc3O)cc2c(OC)c1CC=C(C)C | -6.75% (inactive) |  | 
CC(C)[C@@H]1C(=O)N(S(C)(=O)=O)[C@@H]2CCN(C(=O)/C=C/CN3CCCCC3)[C@H]21 | -0.855% (inactive) |  | 
O=C(Nc1c(-c2cccs2)nc2ccccn12)c1ccc(Cl)cc1 |  | inactive | 
C[C@@H]1O[C@@H](O[C@@H]2[C@@H](O)[C@H](O[C@H]3[C@H](O[C@H]4CC[C@@]5(C)C(CC[C@]6(C)C5CC=C5[C@@H]7CC(C)(C)CC[C@]7(C(=O)O[C@@H]7O[C@H](CO)[C@@H](O)[C@H](O)[C@H]7O[C@@H]7O[C@@H](C)[C@H](O[C@@H]8O[C@@H](C)[C@H](O)[C@@H](O)[C@H]8O)[C@@H](O)[C@H]7O)CC[C@]56C)[C@@]4(C)CO)O[C@H](C(=O)O)[C@@H](O)[C@@H]3O)O[C@H](CO)[C@H]2O)[C@H](O)[C@H](O)[C@H]1O (some centres undefined) | 4.58% (inactive) |  | 
CC[C@H]1OC(=O)[C@](C)(F)C(=O)[C@H](C)[C@@H](O[C@@H]2O[C@H](C)C[C@H](N(C)C)[C@H]2O)[C@](C)(OC)C[C@@H](C)C(=O)[C@@H](C)[C@H]2N(CCCCn3cc(-c4cccc(N)c4)nn3)C(=O)O[C@]12C | -5.51% (inactive) |  | 
CC1(C)CC2C(O)c3cocc3CC(C)(O)C2C1 (centres undefined) | -7.3% (inactive) |  | 
CC1OC(OC2C(CO)OC(OCC3OC(OC(=O)C45CCC(C)(C)CC4C4=CCC6C7(C)CCC(OC8OC(CO)C(O)C(OC9OC(CO)C(O)C(O)C9O)C8O)C(C)(C)C7CCC6(C)C4(C)CC5)C(O)C(O)C3O)C(O)C2O)C(O)C(O)C1OC1OC(CO)C(O)C(O)C1O (centres undefined) | -8.62% (inactive) |  | 
COCCOc1cnc2ccn([C@H](C)c3nnc4c(F)cc(-c5cnn(C)c5)cn34)c(=O)c2c1 | 4.9% (inactive) |  | 
CCOc1cc2ncc(C#N)c(Nc3ccc(F)c(Cl)c3)c2cc1NC(=O)/C=C/CN(C)C |  |  | 25.9 nM (active)
